Screening data deposited in PubChem by National Center for Advancing Translational Sciences (NCATS).
PI4K2A inh: qHTS for small molecular inhibitors of PI4K2A; 0.13% of 420,000 active; AID 1346378, 2018; purified PI4K2A, ADP-Glo luminescence, 1 h; active compounds read low; activity change, negative = inhibition, % at 76.9 µM; in the data active = activity change below about -50%; inconclusive = mostly about -30% to -49%;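 note: -100% = wells without enzyme as full effect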
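In this quantitative HTS, ADP production by PI4K2A was quantified luminescently after 1 h at ambient temperature; 100 microM adenosine served as plate-quality control.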
Pol iota inh: qHTS for Inhibitors of Polymerase Iota; DNA polymerase iota (Homo sapiens), Q9UNA4; Pol iota fluorescent replication assay, 10 min; Potency, µM (titrated, usually from 115 µM), without a hit: at the highest dose activity, negative = inhibition, hits mostly inhibitors; 1% of 390,000 active; AID 588590, 2011; note: potency is the fitted concentration of half-maximal effect
Target sequence (Q9UNA4 whole entry, looked up): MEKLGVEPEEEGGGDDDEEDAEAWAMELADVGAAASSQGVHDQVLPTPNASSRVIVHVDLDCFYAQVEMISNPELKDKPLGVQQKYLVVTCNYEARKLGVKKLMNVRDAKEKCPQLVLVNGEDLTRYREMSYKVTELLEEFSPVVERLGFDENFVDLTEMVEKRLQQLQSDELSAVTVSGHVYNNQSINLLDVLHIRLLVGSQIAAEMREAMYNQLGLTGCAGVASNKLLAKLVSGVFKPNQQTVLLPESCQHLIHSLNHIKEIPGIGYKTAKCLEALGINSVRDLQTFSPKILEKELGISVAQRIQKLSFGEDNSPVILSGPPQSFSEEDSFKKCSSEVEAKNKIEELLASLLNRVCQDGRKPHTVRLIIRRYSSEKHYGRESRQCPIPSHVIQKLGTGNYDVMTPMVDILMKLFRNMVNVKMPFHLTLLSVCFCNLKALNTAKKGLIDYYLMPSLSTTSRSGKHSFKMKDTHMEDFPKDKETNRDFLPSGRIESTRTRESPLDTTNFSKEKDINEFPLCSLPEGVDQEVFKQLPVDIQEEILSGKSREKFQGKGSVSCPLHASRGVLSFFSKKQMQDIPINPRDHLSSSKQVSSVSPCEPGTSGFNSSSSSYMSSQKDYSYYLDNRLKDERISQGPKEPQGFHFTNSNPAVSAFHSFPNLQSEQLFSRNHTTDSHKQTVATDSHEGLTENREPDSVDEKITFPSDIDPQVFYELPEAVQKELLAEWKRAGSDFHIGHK
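Fluorescent replication assay read twice, at 0 min and 10 min after adding 50 nM (final) substrate. Enzyme (10 nM) and compounds were first incubated 15 min at room temperature; enzyme-free buffer wells were negative controls.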
Pol kappa inh: qHTS for Inhibitors of Polymerase Kappa | DNA polymerase kappa (Homo sapiens), Q9UBT6 | purified Pol kappa, fluorescent DNA synthesis assay, 10 min | Potency, µM (series often up to 107 µM), without a hit: top-dose activity, negative = inhibition, hits mostly inhibitors | 0.53% of 400,000 active | AID 588579, 2011; note: potency is the fitted concentration of half-maximal effect; % is set by controls: 0 for no effect and ±100 for the full control effect
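50 nM final substrate added after 15 min RT preincubation of 10 nM Pol kappa with compound; fluorescence read at 0 and 10 min.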
POLB inh: qHTS Assay for Inhibitors of DNA Polymerase Beta; 1.3% of 340,000 active; Potency, µM (top dose mostly 114 µM), without a hit: top-dose activity change, negative = inhibition, hits mostly inhibitors; Pol beta primer extension/strand displacement, fluorescence kinetic; P06746; note: potency is the fitted concentration of half-maximal effect; % is set by controls: 0 for no effect and ±100 for the full control effect
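Pol beta (10 nM) and compounds were preincubated 15 min at room temperature, then 50 nM substrate (final) started primer extension/strand displacement. Reads were taken at 0 and 10 min; concentration-response data were fitted to a four-parameter Hill equation.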
PI5P4K alpha inh: qHTS for Inhibitors of phosphatidylinositol 5-phosphate 4-kinase (PI5P4K). max response, %. PI5P4Kalpha enzyme, ADP-Glo luminescence, 60 min; active compounds read low. AID 652105, 2013. 1.2% of 330,000 active; active = max response of -50% or lower; inconclusive = between -30% and -50%; inactive = -30% or higher; note: value at the top dose of about 77 µM; % is set by controls: 0 for no effect and ±100 for the full control effect
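Luminescence from ADP-Glo served as readout of PI5P4Kalpha activity in a qHTS format. Reaction: enzyme, substrate, compound, ATP at 5 microM final, 60 min at RT.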
POLH inh: qHTS for Inhibitors of Polymerase Eta; DNA polymerase eta (Homo sapiens), Q9Y253; recombinant Pol eta, fluorescent DNA replication assay; Potency, µM (top dose mostly 114 µM), for the others: top-dose activity change, negative = inhibition, actives largely listed as inhibitors; 1.2% of 390,000 active; note: potency is the fitted concentration of half-maximal effect; % is set by controls: 0 for no effect and ±100 for the full control effect
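Pol eta (10 nM) was preincubated with compounds for 15 min at room temperature, after which fluorescent replication substrate (50 nM final) was added to start the reaction. Fluorescence was read kinetically at 0 and 10 min.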
Active calls of the source: *; ? = inconclusive; nt = no result given; [ ] = another dose, or the depositor's remark. Sampled rows, rich in hits. Any-hit rate of the full collection: about 2.8%. Unless noted, calls come from the whole dose curve; as a rule, active = well fitted inhibition curve with a large enough effect; inconclusive = small, poorly fitted or top-dose-only effect, or another doubt; inactive = no such curve, though single readings can be large or run the other way.

SMILES	PI4K2A inh	Pol iota inh	Pol kappa inh	POLB inh	PI5P4K alpha inh	POLH inh
O=C(O)C1CCCC1	nt	?	28µM*	nt	nt	nt
C#CCNC(=O)C1=C[C@H](c2ccc3c(c2)OCO3)C[C@H](OCCCCO)O1	-7	35µM*	-30%	nt	-27	50µM*
Cc1cc(C)nc(N/N=C/c2ccccc2OCC(=O)O)n1	-5	10%	-10%	-7%	7	28µM*
Cc1ccc(NC(=O)Cn2c(=O)n(CCC(=O)NCCc3ccccc3)c(=O)c3ccccc32)cc1	-1	?	0%	18%	nt	-4%
COC1=CC(=O)C(O)=C(CCCCCCC/C=C/CCCCCCCC2=C(O)C(=O)C=C(OC)C2=O)C1=O	-12	7.9µM*	20µM*	nt	-75*	3.5µM*
O=C(/C=C/c1ccc(O)c([N+](=O)[O-])c1)c1ccc2ccccc2c1	3	?	-4%	?	?	22µM*
Cc1ccc(C(=O)O/N=C(\N)c2ccc(Br)cc2)cc1	-3	89µM*	-23%	?	10	-22%
Cc1c(C=Nc2ccc(S(=O)(=O)N(C)C)cc2)c(O)[nH]c(=O)c1C#N	-1	185%	-8%	nt	-90*	-3%
CC1CCC(NC(=O)c2ccc3c(c2)N(Cc2cccc(F)c2)C(=O)c2ccccc2S3)CC1 (stereo not drawn)	-7	89µM*	-15%[60.1 µM]	-30%	nt	?
COc1ccc(-n2nnnc2SCC(=O)Nc2ccc3c(c2)OCCO3)cc1OC	10	50µM*	-6%	-1%	0	?
O=C(c1ccc(Cl)c(S(=O)(=O)N2CCc3ccccc3C2)c1)N1CCN(c2ccccc2)CC1	0	188%	-4%	-1%	15	-24%
O=C(Nc1n[nH]c(=S)s1)c1ccc2ccccc2c1	3	16%	-16%	3%	-55*	3%
O=C(Nc1ccc(Cl)c(Cl)c1)N1CCCCCC1	7	?	89µM*	47%	0	-13%
C/C(=N\NC(=S)Nc1ccc(C(C)C)cc1)c1ccc2c(c1)OCO2	-1	114%	-2%	21%	2	-6%
CCOc1ccc(Nc2c(S(=O)(=O)c3ccc(Cl)cc3)cnc3ccc(OC)cc23)cc1	0	6%	6%	13%	nt	-4%
Cc1cc(=O)[nH]c2c(N=Nc3ccc(O)cc3)c(N)nn12	-1	?	89µM*	2%	-21	-18%
Cc1nc(-c2ccncc2)sc1C(=O)Nc1ccc(Br)cc1	2	42%	-7%	16µM*	5	-19%
CCOC(=O)c1ccc(-c2ccc(/C=C(\C#N)c3nc4ccc(C)cc4[nH]3)o2)cc1	3	3%	-5%	?	nt	nt
CN(C)c1ccc(/C=C(\C#N)C(=O)NCc2ccco2)cc1	nt	nt	nt	56µM*	nt	nt
O=[N+]([O-])c1ccc(/C=C2\C=C(C(O)c3ccc([N+](=O)[O-])cc3)c3ccccc32)cc1 (stereo not drawn)	nt	5%	-19%	nt	nt	nt
Cc1cc([N+](=O)[O-])c2[nH]c(C(=O)N/N=C/c3ccccc3C(=O)O)c(-c3ccccc3)c2c1	-4	21%	-7%	28µM*	nt	45µM*
Cc1ccc2oc(=O)c3cc(C(=O)NCCCN4CCN(C)CC4)sc3c2c1	-2	23%	1%	18%	2	6%
C/C(=N\NC(=S)NC(C)C)c1ccc2c(c1)OCCO2	-4	1%	-8%	12%	2	-14%
Cc1[nH][nH]c(=O)c1C(c1c(C)[nH][nH]c1=O)c1cn(Cc2cccc3ccccc23)c2ccccc12	?	-98%	-3%	-5%	?	?
NNc1nc2sc3c(c2c(=O)n1Cc1ccccc1)CCC3	-7	?	?	?	-74*	2%
SMILES	PI4K2A inh	Pol iota inh	Pol kappa inh	POLB inh	PI5P4K alpha inh	POLH inh
Cc1ccc(S(=O)(=O)NCC2CCC(C(=O)NCCc3ccccc3)CC2)cc1 (stereo not drawn)	1	-21%	-17%	0%	nt	9%
Cn1cccc1Cc1nnc(SCC(=O)NCc2ccco2)n1CCc1ccccc1	-10	22µM*	?	?	nt	-29%
Cc1ccccc1CN1CCCCC(NC(=O)Nc2cccc(F)c2)C1=O (stereo not drawn)	-2	nt	nt	nt	nt	nt
CC(Cl)C(=O)N1CCC(C(=O)NCC2COc3ccccc3O2)CC1 (stereo not drawn)	4	nt	nt	nt	nt	nt
O=C1[C@H](Cc2ccccc2)NC/C=C\C[C@H](c2ccco2)N1Cc1ccccc1	nt	0%	-8%	nt	nt	nt
COc1ccc(-c2ccnc3c2c(=O)n(C)c(=O)n3C)cc1OC	-3	5%	12%	17%	nt	5%
Cc1cccc(C)c1NC(=O)C(c1ccc(-c2ccccc2)cc1)n1c(=O)c(-c2ccco2)nc2ccccc21 (stereo not drawn)	-12	nt	nt	nt	-99*	nt
COc1cc(OC)c(NC(=O)c2cnn(-c3ccccc3)c2-n2cccc2)cc1Cl	2	?	-2%	50µM*	nt	0%
Cc1ccc(NC(=O)CN(C)C(=O)CCC(=O)c2cccs2)cc1	3	?	-6%	18µM*	?	?
COCc1cc(C)nc(OCC(=O)N/N=C/c2ccc(-c3cc([N+](=O)[O-])ccc3C)o2)c1C#N	6	-7%	-4%	13%	-2	?
CCOC(=O)C(C)On1c(-c2ccccc2)nc2ccc([N+](=O)[O-])cc21 (stereo not drawn)	-11	-8%	-9%	10%	-1	-2%
COC(=O)c1[nH]c2c(c1C)C(=O)CC(c1cccc(OC)c1)C2 (stereo not drawn)	2	?	-22%	45µM*	-6	-5%
O=S(=O)(/N=S1\CC=CCN1S(=O)(=O)c1ccccc1)c1ccccc1 (stereo not drawn)	-9	28µM*	-8%	nt	-50*	-12%
C/C(=N\Nc1ccc(Cl)c(C(=O)O)c1)c1ccc2c(c1)OCO2	2	46%	?	?	-23	?
CC(C)Cc1nn2c(=O)cc(COC(=O)c3ccccc3NC(=O)c3ccccc3)nc2s1	-4	-20%	-10%[60.1 µM]	6%	nt	-14%
O=C(NNC(=O)c1ccccc1Cl)c1ccccc1Cl	0	27%	-1%	89µM*	4	-22%
